Activity calls are given as the source filed them. How the source made its calls: active means hit-call score of the fitted dose curve at least 0.9, where 1 is the maximum; inactive means score below 0.9.

Experiment [1] can be described thus: ATG_M_32_CIS: Attagene CIS-FACTORIAL HepG2 Assay for M32 Transcription Factor (Internal Marker) (AID 2282949).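 Further: background control marker of the multiplexed CIS panel rather than a real target.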 The conditions noted are these: HepG2 Attagene cis-factorial M32 reporter, mRNA; actives raise or lower the signal. An outline of the steps:
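HepG2 transfectants (cis-regulated reporter transcription units) dosed 24 h. Reporter mRNA by RT-PCR plus CE, analysed as gain or loss relative to DMSO.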

Experiment [2] is described as follows: ATG_M_06_CIS: Attagene CIS-FACTORIAL HepG2 Assay for M06 Transcription Factor (Internal Marker) (AID 2282950). The conditions noted are these: HepG2 Attagene CIS-FACTORIAL M06 internal marker reporter; actives raise or lower the signal. An outline of the steps: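 Cells (HepG2, transiently carrying cis-driven reporter units) receive chemical for 24 h before RNA isolation. Reporter cDNA is PCR-amplified, FAM-labelled by primer extension, HpaI-digested and sized on a capillary analyser.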

The target of experiment [3] is Hypoxia-inducible factor 1-alpha (Homo sapiens) (UniProt Q16665). In words: ATG_HIF1a_CIS: Attagene CIS-FACTORIAL HepG2 Assay for human Hypoxia Inducible Factor 1 (HIF1A) (AID 2282951). The conditions noted are these: HepG2 Attagene cis-factorial HIF1a reporter transcription; actives raise or lower the signal. An outline of the steps:
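Activity is fitted in both directions relative to DMSO. Reporter transcripts are read by RT-PCR, fluorescent primer extension and capillary electrophoresis after 24 h chemical treatment. The cells are HepG2 carrying transiently transfected cis-element-driven reporter units responding to endogenous factors.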

Experiment [4] has as its target Hepatocyte nuclear factor 6 (Homo sapiens) (UniProt Q9UBC0). In words: ATG_HNF6_CIS: Attagene CIS-FACTORIAL HepG2 Assay for human Hepatocyte Nuclear Factor 6 (HNF6) (AID 2282952). The conditions noted are these: HepG2 Attagene cis-factorial HNF6 reporter transcription; actives raise or lower the signal. Summed up: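 Activity values derive from bidirectional fitting against DMSO of reporter mRNA levels, measured by capillary electrophoresis of labelled RT-PCR products from HepG2 cells exposed 24 h.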

The target of experiment [5] is Heat shock factor protein 1 (Homo sapiens) (UniProt Q00613). In words: ATG_HSE_CIS: Attagene CIS-FACTORIAL HepG2 Assay for human Heat Shock Transcription Factor 1 (HSE) (AID 2282953). The conditions noted are these: HepG2 HSE cis-reporter, Attagene RNA transcription; actives raise or lower the signal. An outline of the steps: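 Liver-derived HepG2 cells carry transiently introduced multiple reporter units governed by cis promoters. Reporter RNA measured 24 h post-dose through reverse transcription, PCR amplification, fluorescent labelling and capillary electrophoresis, normalised to DMSO.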
Chain of Heat shock factor protein 1 (Homo sapiens) (Q00613 whole entry, looked up): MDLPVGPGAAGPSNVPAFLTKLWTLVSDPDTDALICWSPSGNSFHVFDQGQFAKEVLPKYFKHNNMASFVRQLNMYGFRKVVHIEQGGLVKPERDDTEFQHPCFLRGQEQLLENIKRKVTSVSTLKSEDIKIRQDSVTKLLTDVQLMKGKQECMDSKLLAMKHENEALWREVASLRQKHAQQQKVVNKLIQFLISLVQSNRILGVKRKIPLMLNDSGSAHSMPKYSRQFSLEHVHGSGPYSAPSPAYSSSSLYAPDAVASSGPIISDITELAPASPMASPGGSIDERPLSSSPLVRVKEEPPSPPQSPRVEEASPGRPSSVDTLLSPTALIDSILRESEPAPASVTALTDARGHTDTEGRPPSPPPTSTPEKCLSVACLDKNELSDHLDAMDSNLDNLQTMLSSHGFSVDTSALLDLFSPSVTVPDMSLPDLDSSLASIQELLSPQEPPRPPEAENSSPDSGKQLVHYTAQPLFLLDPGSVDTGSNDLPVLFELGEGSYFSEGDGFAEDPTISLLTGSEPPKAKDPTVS

Experiment [6] can be described thus: ATG_MRE_CIS: Attagene CIS-FACTORIAL HepG2 Assay for human Metal Responsive Element (MRE) (AID 2282954). The conditions noted are these: HepG2 MRE cis-reporter transcription, Attagene multiplex; actives raise or lower the signal. Summed up:
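Measured here is mRNA induction from an MRE cis-element reporter in HepG2 after 24 h, quantified by fluorescence of labelled RT-PCR products on capillary electrophoresis; gain- and loss-of-signal fits use DMSO as baseline.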

The target of experiment [7] is Paired box protein Pax-6 (Homo sapiens) (UniProt P26367). In words: ATG_Pax6_CIS: Attagene CIS-FACTORIAL HepG2 Assay for human Paired Box 6 (PAX6) (AID 2282956). The conditions noted are these: HepG2 CIS-FACTORIAL PAX6 reporter transcription, RNA readout; actives raise or lower the signal. An outline of the steps:
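DMSO-referenced bidirectional fits of reporter mRNA fluorescence; HepG2 with transient cis-promoter MRTUs, 24 h post-dose, RT-PCR plus capillary electrophoresis detection.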

Experiment [8] can be described thus: ATG_PXRE_CIS: Attagene CIS-FACTORIAL HepG2 Assay for human Pregnane X Receptor Element (PXRE) (AID 2282957). The conditions noted are these: HepG2 Attagene CIS-FACTORIAL PXRE reporter, mRNA; actives raise or lower the signal. An outline of the steps:
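Fluorescent capillary electrophoresis of amplified reporter cDNA gave the signal, collected 24 h after dosing HepG2 cells that held transfected cis-element reporter constructs.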

Experiment [9] can be described thus: ATG_PPRE_CIS: Attagene CIS-FACTORIAL HepG2 Assay for human Peroxisome Proliferator-activated Response Element (PPRE) (AID 2282958). The conditions noted are these: HepG2 PPRE cis-element reporter, Attagene transcription factor profiling; actives raise or lower the signal. Summed up:
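Endogenous PPRE-driven transcription is measured in HepG2 cells carrying transfected multi-reporter constructs. Reporter transcripts are quantified by RT-PCR, HpaI digestion and capillary electrophoresis 24 h after dosing. DMSO baseline, bidirectional fit.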

Experiment [10] in a line: ATG_RORE_CIS: Attagene CIS-FACTORIAL HepG2 Assay for human RAR-related Orphan Receptor Element (RORE) (AID 2282959). The conditions noted are these: HepG2 Attagene cis-factorial RORE reporter, mRNA; actives raise or lower the signal. An outline of the steps: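 RORE reporter transcripts reflecting endogenous factor activity were read after 24 h compound exposure of transfected HepG2 cells, using reverse transcription, PCR, fluorescent labelling and capillary electrophoresis sizing. Gain or loss fitted against DMSO.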

For experiment [11], the target named is Transcription factor Sp1 (Homo sapiens) (UniProt P08047). Briefly: ATG_Sp1_CIS: Attagene CIS-FACTORIAL HepG2 Assay for human Specificity Protein 1 (Sp1) (AID 2282961). The conditions noted are these: HepG2 Sp1 cis-reporter transcription, actives raise or lower the signal. An outline of the steps: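 Read-out is reporter transcript level, measured by RT-PCR and fluorescent capillary electrophoresis after 24 h chemical treatment. System: transiently transfected HepG2 cells reporting endogenous transcription factor activity; gain or loss fitted against DMSO baseline.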
Chain of Transcription factor Sp1 (Homo sapiens) (P08047 whole entry, looked up): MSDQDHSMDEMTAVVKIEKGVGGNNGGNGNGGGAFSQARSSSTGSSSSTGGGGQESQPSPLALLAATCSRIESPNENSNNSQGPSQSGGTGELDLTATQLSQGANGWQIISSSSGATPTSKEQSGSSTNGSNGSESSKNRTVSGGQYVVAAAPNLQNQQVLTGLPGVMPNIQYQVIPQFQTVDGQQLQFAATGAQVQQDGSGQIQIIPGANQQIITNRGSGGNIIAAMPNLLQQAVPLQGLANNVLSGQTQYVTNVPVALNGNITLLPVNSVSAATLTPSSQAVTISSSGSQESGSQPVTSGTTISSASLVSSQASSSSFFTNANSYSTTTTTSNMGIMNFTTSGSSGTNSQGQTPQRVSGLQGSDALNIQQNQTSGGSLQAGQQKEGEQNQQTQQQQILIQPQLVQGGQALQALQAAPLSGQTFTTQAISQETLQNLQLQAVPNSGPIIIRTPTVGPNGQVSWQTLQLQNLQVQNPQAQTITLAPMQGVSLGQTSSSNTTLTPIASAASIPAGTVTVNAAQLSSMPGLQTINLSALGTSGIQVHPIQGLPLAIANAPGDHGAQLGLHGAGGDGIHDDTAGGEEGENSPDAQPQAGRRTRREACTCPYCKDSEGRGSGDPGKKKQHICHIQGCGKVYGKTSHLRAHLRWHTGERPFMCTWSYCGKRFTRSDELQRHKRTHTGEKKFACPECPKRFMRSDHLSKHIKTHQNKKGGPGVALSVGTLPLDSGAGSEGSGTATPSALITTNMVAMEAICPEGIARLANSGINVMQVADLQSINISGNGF

The nature of experiment [12]: ATG_SREBP_CIS: Attagene CIS-FACTORIAL HepG2 Assay for human Sterol Regulatory Element Binding (SREBP) (AID 2282962). The conditions noted are these: HepG2 Attagene cis-factorial SREBP reporter, mRNA; actives raise or lower the signal. Summed up: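 In this cis-format assay, HepG2 liver cells express reporters controlled by promoter elements responsive to native transcription factors. Exposure lasts 24 h; reporter mRNA fluorescence from capillary electrophoresis gives the signal, fitted bidirectionally against DMSO.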

Experiment [13] addresses Signal transducer and activator of transcription 3 (Homo sapiens) (UniProt P40763). In words: ATG_STAT3_CIS: Attagene CIS-FACTORIAL HepG2 Assay for human Signal Transducer and Activator of Transcription 3 (STAT3) (AID 2282963). The conditions noted are these: HepG2, Attagene cis-factorial STAT3 reporter transcription; actives raise or lower the signal. An outline of the steps: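 Fluorescence intensity of 6-FAM-labelled reporter fragments, separated by capillary electrophoresis after RT-PCR, gave the signal. Cells were HepG2 transfected with cis-element reporter units and treated 24 h; fitting was bidirectional relative to DMSO.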

The nature of experiment [14]: ATG_TA_CIS: Attagene CIS-FACTORIAL HepG2 Assay for human TA Basal Promoter (AID 2282964). The conditions noted are these: HepG2 Attagene CIS-factorial TA basal promoter reporter; actives raise or lower the signal. An outline of the steps: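 Background internal-marker endpoint from a 52-component HepG2 cis-reporter panel. Cells treated 24 h; reporter transcripts quantified via RT-PCR and CE fluorescence against DMSO baseline.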

Experiment [15] in a line: ATG_TCF_b_cat_CIS: Attagene CIS-FACTORIAL HepG2 Assay for human T-Cell-Factor with beta-catenin (TCF/b-cat) (AID 2282965). The conditions noted are these: HepG2 TCF/beta-catenin cis-reporter transcription, actives raise or lower the signal. Summed up: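 HepG2, transient MRTU transfection, cis-element-driven reporters (endogenous TFs). 24 h compound exposure. Readout: reporter mRNA by RT-PCR + 6-FAM primer extension, HpaI digest, capillary electrophoresis. Gain/loss fit vs DMSO baseline.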

Experiment [16] is described as follows: ATG_TAL_CIS: Attagene CIS-FACTORIAL HepG2 Assay for human TAL Basal Promoter (AID 2282966).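 Further: background control endpoint measuring basal TAL promoter reporter mRNA not a specific factor.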 The conditions noted are these: HepG2 Attagene cis-factorial TAL promoter reporter; actives raise or lower the signal. An outline of the steps: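 Transiently transfected HepG2 (cis-regulated reporter units), 24 h treatment, mRNA read by fluorescent CE after RT-PCR; bidirectional fit, DMSO baseline.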

A short description of experiment [17]: ATG_TGFb_CIS: Attagene CIS-FACTORIAL HepG2 Assay for human Transforming Growth Factor (TGF) (AID 2282967). The conditions noted are these: HepG2 Attagene CIS TGFb reporter, mRNA transcription; actives raise or lower the signal. Summed up: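 Liver HepG2 line, cis-factorial reporter panel, 24 h dosing. Quantitation: RT-PCR products labeled with 6-FAM, cut with HpaI, resolved by capillary electrophoresis; DMSO-referenced bidirectional analysis.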

Experiment [18] can be described thus: ATG_VDRE_CIS: Attagene CIS-FACTORIAL HepG2 Assay for human Vitamin D Receptor Element (VDRE) (AID 2282968). The conditions noted are these: HepG2 VDRE cis-reporter transcription, actives raise or lower the signal. Summed up:
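Compounds were applied for 24 h to HepG2 cells transfected with promoter-regulated reporter units. Total RNA was reverse-transcribed, and reporter amplicons were fluorescently labelled and sized by capillary electrophoresis.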

Experiment [19] in a line: ATG_Sox_CIS: Attagene CIS-FACTORIAL HepG2 Assay for human SRY-box transcription factor (SOX) (AID 2282960). The conditions noted are these: HepG2 Attagene cis-factorial SOX reporter, mRNA; actives raise or lower the signal. Summed up: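 Reporter transcripts, measured by RT-PCR and capillary electrophoresis of labelled fragments, report endogenous SOX transcription factor activity. Transiently transfected human HepG2 cells receive chemical for 24 h; changes in either direction are fitted relative to DMSO.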

Experiment [20] is described as follows: ATG_PBREM_CIS: Attagene CIS-FACTORIAL HepG2 Assay for human Phenobarbital-responsive Enhancer Module (PBREM) (AID 2282955). The conditions noted are these: HepG2 PBREM cis-reporter, Attagene multiplexed transcription; actives raise or lower the signal. Summed up:
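Endogenous transcription factor activity was read from reporter transcripts in transiently transfected human HepG2 liver cells after 24 h dosing. RT-PCR products were fluorescently labelled, HpaI-cut and sized by capillary electrophoresis; activity fitted bidirectionally against DMSO baseline.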

Chain of Hepatocyte nuclear factor 6 (Homo sapiens) (Q9UBC0 whole entry, looked up): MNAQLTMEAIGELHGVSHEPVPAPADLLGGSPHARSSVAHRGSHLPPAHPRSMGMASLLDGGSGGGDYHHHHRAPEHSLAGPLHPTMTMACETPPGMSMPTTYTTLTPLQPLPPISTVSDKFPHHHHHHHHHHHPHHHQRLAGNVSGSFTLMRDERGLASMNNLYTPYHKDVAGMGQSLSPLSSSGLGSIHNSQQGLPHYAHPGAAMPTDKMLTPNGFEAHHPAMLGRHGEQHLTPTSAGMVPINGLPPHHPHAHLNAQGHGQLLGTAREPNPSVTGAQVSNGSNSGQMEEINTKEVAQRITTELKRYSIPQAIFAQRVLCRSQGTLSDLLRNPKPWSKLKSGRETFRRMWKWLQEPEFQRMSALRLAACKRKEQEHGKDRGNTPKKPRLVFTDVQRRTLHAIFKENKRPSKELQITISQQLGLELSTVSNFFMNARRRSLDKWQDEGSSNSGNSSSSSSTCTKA
Chain of Hypoxia-inducible factor 1-alpha (Homo sapiens) (Q16665 whole entry, looked up): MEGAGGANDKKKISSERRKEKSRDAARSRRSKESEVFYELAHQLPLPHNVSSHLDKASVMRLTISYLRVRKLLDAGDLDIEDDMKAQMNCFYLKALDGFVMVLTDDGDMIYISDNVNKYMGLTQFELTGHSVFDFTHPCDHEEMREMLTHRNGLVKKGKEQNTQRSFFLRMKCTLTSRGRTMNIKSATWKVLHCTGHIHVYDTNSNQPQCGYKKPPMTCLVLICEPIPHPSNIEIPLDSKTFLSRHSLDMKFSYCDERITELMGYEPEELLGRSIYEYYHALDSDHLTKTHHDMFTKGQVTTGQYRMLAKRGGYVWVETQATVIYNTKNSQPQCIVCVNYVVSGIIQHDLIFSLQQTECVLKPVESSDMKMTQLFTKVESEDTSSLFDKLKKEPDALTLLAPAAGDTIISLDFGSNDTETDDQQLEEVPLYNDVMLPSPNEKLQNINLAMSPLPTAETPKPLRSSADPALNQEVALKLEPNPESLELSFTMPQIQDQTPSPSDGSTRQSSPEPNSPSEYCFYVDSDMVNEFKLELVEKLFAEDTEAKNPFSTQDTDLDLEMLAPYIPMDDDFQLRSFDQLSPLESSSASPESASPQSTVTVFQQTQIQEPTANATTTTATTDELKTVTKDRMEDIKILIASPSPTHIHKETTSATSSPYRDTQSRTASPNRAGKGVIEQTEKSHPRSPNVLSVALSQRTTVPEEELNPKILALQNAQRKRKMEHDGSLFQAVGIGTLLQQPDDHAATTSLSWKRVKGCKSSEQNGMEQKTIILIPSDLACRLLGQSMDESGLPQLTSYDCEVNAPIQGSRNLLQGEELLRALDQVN
Chain of Paired box protein Pax-6 (Homo sapiens) (P26367 whole entry, looked up): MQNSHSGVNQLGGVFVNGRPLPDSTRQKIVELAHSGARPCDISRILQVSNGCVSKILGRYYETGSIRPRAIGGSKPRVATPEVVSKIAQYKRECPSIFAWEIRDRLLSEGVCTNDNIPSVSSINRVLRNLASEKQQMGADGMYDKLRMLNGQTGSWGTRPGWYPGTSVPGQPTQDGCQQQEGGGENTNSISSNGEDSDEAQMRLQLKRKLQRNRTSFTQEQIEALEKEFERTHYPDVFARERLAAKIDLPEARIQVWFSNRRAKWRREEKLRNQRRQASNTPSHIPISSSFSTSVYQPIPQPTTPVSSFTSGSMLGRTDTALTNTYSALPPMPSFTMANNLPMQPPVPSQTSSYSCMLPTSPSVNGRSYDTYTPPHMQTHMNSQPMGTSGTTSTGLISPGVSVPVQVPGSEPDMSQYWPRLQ
Chain of Signal transducer and activator of transcription 3 (Homo sapiens) (P40763 whole entry, looked up, the tested form may be a part): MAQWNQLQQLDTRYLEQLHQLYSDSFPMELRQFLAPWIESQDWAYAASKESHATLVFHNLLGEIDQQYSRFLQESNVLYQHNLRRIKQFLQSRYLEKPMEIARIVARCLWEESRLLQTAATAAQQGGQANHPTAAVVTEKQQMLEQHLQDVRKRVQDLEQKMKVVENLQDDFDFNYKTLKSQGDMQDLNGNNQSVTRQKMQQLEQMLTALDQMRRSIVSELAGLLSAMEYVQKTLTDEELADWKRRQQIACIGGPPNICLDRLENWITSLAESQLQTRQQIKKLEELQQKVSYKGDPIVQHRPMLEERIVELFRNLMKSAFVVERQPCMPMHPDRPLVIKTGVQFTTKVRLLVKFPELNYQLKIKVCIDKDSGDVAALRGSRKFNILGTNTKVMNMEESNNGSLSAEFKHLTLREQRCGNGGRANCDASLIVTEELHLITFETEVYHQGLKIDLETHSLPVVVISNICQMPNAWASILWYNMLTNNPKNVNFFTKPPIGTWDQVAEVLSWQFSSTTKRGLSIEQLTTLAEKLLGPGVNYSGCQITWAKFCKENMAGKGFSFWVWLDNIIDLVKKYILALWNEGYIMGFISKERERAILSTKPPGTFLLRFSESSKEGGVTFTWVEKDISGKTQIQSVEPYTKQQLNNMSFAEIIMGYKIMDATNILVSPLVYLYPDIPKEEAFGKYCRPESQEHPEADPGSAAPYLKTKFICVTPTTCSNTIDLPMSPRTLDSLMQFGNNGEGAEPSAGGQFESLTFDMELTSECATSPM

As for `O=C(CCl)NCO`, the molecule was called inactive in [1], in experiment [2], in experiment [3], in experiment [4], in experiment [5] and in [6]. Also, the molecule was classed as inactive in experiment [7], in experiment [8], in experiment [9], in experiment [10], in experiment [11] and in experiment [12]. For the same molecule, the molecule was called inactive in experiment [13], in [14], in experiment [15], in experiment [16] and in [18]. In experiment [17], the AC50 is 765 nM (active).

With `C=CCCl`, the call in [1], in experiment [2], in [3], in [4], in experiment [5] and in experiment [6] was inactive. Moreover, the outcome in experiment [7], in [9], in experiment [10], in experiment [19], in experiment [11] and in [12] was inactive. Also, the call in experiment [13], in experiment [14], in experiment [15], in [16], in [17] and in experiment [18] was inactive. Further, the AC50 in [8] is 100000 nM (active).

For the molecule `c1ccc(-c2cccc(-c3ccccc3)c2)cc1`, the molecule was called inactive in experiment [1], in experiment [2], in experiment [3], in experiment [4], in experiment [5] and in experiment [6]. The call in experiment [7], in experiment [10], in experiment [19], in [11], in experiment [12] and in [13] was inactive. Moreover, the molecule was classed as inactive in experiment [14], in [15] and in experiment [16].

Regarding `C=C(C)C(=O)OCCCCOC(=O)C(=C)C`, the result in experiment [1], in experiment [2], in experiment [3], in [4], in [5] and in experiment [6] was inactive. Besides, the result in [8], in experiment [9], in experiment [10], in experiment [19], in [11] and in experiment [13] was inactive. Moreover, the result in experiment [14], in experiment [15], in experiment [16], in experiment [17] and in [18] was inactive.

Turning to `C[C@@H]1O[C@@H](O[C@H]2C[C@@H](O)[C@]3(CO)[C@H]4[C@H](O)C[C@]5(C)[C@@H](C6=CC(=O)OC6)CC[C@]5(O)[C@@H]4CC[C@]3(O)C2)[C@H](O)[C@H](O)[C@H]1O`, the outcome in experiment [1], in experiment [2], in experiment [6], in experiment [20], in experiment [7] and in experiment [9] was inactive. In addition, the molecule was classed as inactive in experiment [10], in [13], in experiment [14], in experiment [17] and in experiment [18]. Also, the AC50 was 71.6 nM (active) in experiment [4]; 71.6 nM (active) in experiment [5]; 137 nM (active) in [8]; 71.6 nM (active) in [11]; 71.6 nM (active) in experiment [12]; 2310 nM (active) in experiment [15]. In addition, the concentration at half-maximal activity (AC50) in experiment [16] is 165 nM (active).

Broadly, the AC50 is the concentration giving half of the maximal activity seen.

The record behind these values is PubChem BioAssay (EPA / NIEHS).
